# The antibiotic and cytotoxicity screens of Wong et al. (2023)
# Out of some 39,000 compounds screened, about 3,300 (8.5%) were called active. What follows is part of a selection rich in actives, with near analogues and random picks from the rest.
# Test system: HepG2
# Experiment: cytotoxicity call (relative viability < 0.9)
# Details: 10 µM
row,Compound,cytotoxicity call
1,C[C@H]1CN([C@@H](C)CO)C(=O)Cc2cc(NC(=O)Cc3ccccc3)ccc2O[C@@H]1CN(C)Cc1ccc(Cl)c(Cl)c1,inactive
2,Cc1ccc(-n2nc(C(C)(C)C)cc2NC(=O)Nc2ccc(OCCN3CCOCC3)c3ccccc23)cc1,active
3,C[C@@H]1CN([C@H](C)CO)C(=O)c2cccc(NC(=O)Nc3ccc(F)cc3)c2O[C@@H]1CN(C)C(=O)Nc1ccc(C(F)(F)F)cc1,inactive
4,C[C@@H]1CCCCO[C@H](CN(C)C(=O)CCC(F)(F)F)[C@@H](C)CN([C@H](C)CO)C(=O)c2cc(NC(=O)Nc3ccccc3)ccc2O1,inactive
5,C[C@H](CO)N1C[C@H](C)[C@H](CN(C)C(=O)C2CCCCC2)OCCCC[C@H](C)Oc2ccc(NC(=O)CCC(F)(F)F)cc2C1=O,inactive
6,C[C@@H]1CN([C@@H](C)CO)C(=O)c2cc(NC(=O)Nc3ccc(C(F)(F)F)cc3)ccc2O[C@@H](C)CCCCO[C@H]1CN(C)S(=O)(=O)c1ccc(F)cc1,inactive
7,CN1CCN(C(=O)c2nn(C)c3c2CCN(S(C)(=O)=O)C3)CC1,inactive
8,C[C@@H]1CN([C@H](C)CO)C(=O)c2cccc(NC(=O)Nc3ccc(C(F)(F)F)cc3)c2O[C@@H]1CN(C)C(=O)Nc1ccc(C(F)(F)F)cc1,inactive
9,CCOC(=O)CCCCCC(=O)Nc1ccc2c(c1)C(=O)N([C@H](C)CO)C[C@@H](C)[C@@H](CN(C)C(=O)CCC(F)(F)F)OCCCC[C@H](C)O2,inactive
10,Cc1ccc(S(=O)(=O)N(C)C[C@H]2Oc3c(NC(=O)Nc4cccc5ccccc45)cccc3C(=O)N([C@@H](C)CO)C[C@H]2C)cc1,inactive
11,COc1ccc(CC(N)C(=O)NC2C(CO)OC(n3cnc4c(N(C)C)ncnc43)C2O)cc1.Cl.Cl (configuration not stated),active
12,O=C(Cn1cnnn1)NC1C(=O)N2C(C(=O)O)=C(CSc3nncs3)CSC12 (configuration not stated),inactive
13,C[C@@H]1CCCCO[C@@H](CN(C)C(=O)Nc2cccc3ccccc23)[C@H](C)CN([C@H](C)CO)C(=O)c2cc(NC(=O)Cc3ccccc3)ccc2O1,inactive
14,C[C@H](CO)N1C[C@H](C)[C@H](CN(C)C(=O)Nc2ccc(F)cc2)OCCCC[C@H](C)Oc2ccc(NC(=O)C3CCCCC3)cc2C1=O,inactive
15,C[C@@H]1CN([C@H](C)CO)C(=O)c2cc(NC(=O)c3ccccc3)ccc2O[C@@H](C)CCCCO[C@H]1CN(C)Cc1ccc(Cl)c(Cl)c1,active
16,COc1ccc(S(=O)(=O)N(C)C[C@@H]2OCCCC[C@@H](C)Oc3ccc(NC(=O)Nc4ccccc4)cc3C(=O)N([C@@H](C)CO)C[C@@H]2C)cc1,inactive
17,C[C@@H]1CN([C@H](C)CO)C(=O)c2cc(NS(=O)(=O)c3ccc(Cl)cc3)ccc2O[C@H]1CN(C)C(=O)Nc1ccc(C(F)(F)F)cc1,inactive
18,Cc1ccc(S(=O)(=O)Nc2ccc3c(c2)CC(=O)N([C@H](C)CO)C[C@H](C)[C@@H](CN(C)C(=O)NC(C)C)O3)cc1,inactive
19,C[C@H](CO)N1C[C@H](C)[C@H](CN(C)S(=O)(=O)c2ccc(Cl)cc2)Oc2ccc(NC(=O)C3CC3)cc2CC1=O,inactive
20,COc1ccc(C(=O)Nc2cccc(CN3C(=O)[C@]4(O[C@H](CC(=O)N5CCC[C@H]5CO)[C@@H]([Si](C)(C)c5ccc(OC)cc5)[C@@H]4C)c4ccccc43)c2)cc1,inactive
21,Cc1ccc(S(=O)(=O)N(C)C[C@@H]2Oc3cc(C#Cc4ccccc4)ccc3S(=O)(=O)N([C@@H](C)CO)C[C@@H]2C)cc1,inactive
22,C[C@@H]1CN([C@H](C)CO)C(=O)c2cccc(NC(=O)C3CC3)c2O[C@H]1CN(C)S(=O)(=O)c1ccccc1,inactive
23,C[C@@H]1CN([C@@H](C)CO)C(=O)c2cccc(NS(=O)(=O)c3ccc(F)cc3)c2O[C@H]1CN(C)Cc1ccc(Oc2ccccc2)cc1,inactive

row,Compound,cytotoxicity call
1,C[C@@H]1CN([C@@H](C)CO)C(=O)CCCn2cc(nn2)CO[C@H]1CN(C)C(=O)Nc1ccnc(N2CCOCC2)c1,inactive
2,C[C@@H]1CCCCO[C@@H](CN(C)CC2CCCCC2)[C@H](C)CN([C@@H](C)CO)C(=O)c2cc(NC(=O)Nc3ccccc3)ccc2O1,inactive
3,COc1ccc(S(=O)(=O)Nc2ccc3c(c2)C(=O)N([C@@H](C)CO)C[C@H](C)[C@H](CN(C)Cc2ccc(C(F)(F)F)cc2)OCCCC[C@H](C)O3)cc1,active
4,Cc1noc(C)c1NC(=O)N[C@H]1C=C[C@H](CC(=O)N2CCN(C)CC2)O[C@H]1CO,inactive
5,COc1ccc(S(=O)(=O)Nc2ccc3c(c2)CC(=O)N([C@H](C)CO)C[C@H](C)[C@H](CN(C)S(=O)(=O)c2ccc(OC)cc2)O3)cc1,inactive
6,CC(C)(C)NC(=O)C1CN(Cc2cccnc2)CCN1CC(O)CC(Cc1ccccc1)C(=O)NC1c2ccccc2CC1O (configuration not stated),active
7,C=C(/C=C\CNS(=O)(=O)c1ccc(C)cc1)[C@H](O)[C@H]1CCCN1S(=O)(=O)c1ccccc1[N+](=O)[O-],inactive
8,CC(N)O.Cc1cc(CC(C)CC(C)(C)C)n(O)c(=O)c1 (configuration not stated),active
9,CCO[C@@H]1OC(C(=O)N2CCN(Cc3ccc4c(c3)OCO4)CC2)=C[C@H](C)[C@H]1CCCOC(=O)NCCCCCC(=O)NO,inactive
10,COCCOC(=O)N1C(=O)[C@@]2(c3cc(C#CC4(O)CCCCCC4)ccc31)[C@H](C(=O)N1CCCCCCC1)[C@H]1C(=O)O[C@H](c3ccccc3)[C@H](c3ccccc3)N1[C@@H]2c1ccc(OCCO)cc1,active
11,C[C@@H]1CN([C@@H](C)CO)C(=O)CCCn2nncc2CO[C@@H]1CN(C)S(=O)(=O)c1ccc2c(c1)OCCCO2,inactive
12,C[C@@H]1CN([C@H](C)CO)C(=O)c2cc(NS(C)(=O)=O)ccc2O[C@@H]1CN(C)C(=O)Nc1ccc(F)cc1,inactive
13,C[C@@H]1CCCCO[C@H](CN(C)S(=O)(=O)c2ccc(Cl)cc2)[C@@H](C)CN([C@@H](C)CO)C(=O)c2cc(NC(=O)Cc3ccccc3)ccc2O1,inactive
14,CO[C@H]1CN(C)C(=O)c2ccc(NC(=O)Nc3cccc(Cl)c3)cc2OC[C@@H](C)N(C(=O)Nc2c(C)noc2C)C[C@H]1C,inactive
15,C[C@H](CO)N1C[C@H](C)[C@@H](CN(C)C(=O)Nc2cccc3ccccc23)OCc2cn(nn2)CCCC1=O,inactive
16,C[C@@H]1CN([C@H](C)CO)C(=O)c2cc(NC(=O)Cc3ccccc3)ccc2O[C@@H](C)CCCCO[C@H]1CN(C)S(=O)(=O)c1cccs1,inactive
17,COc1ccc(S(=O)(=O)N(C)C[C@@H]2OCCCC[C@H](C)Oc3ccc(NC(=O)Nc4c(C)noc4C)cc3C(=O)N([C@H](C)CO)C[C@@H]2C)cc1,inactive
18,C[C@@H]1CN([C@@H](C)CO)C(=O)Cc2cc(NC(=O)Nc3ccc(C(F)(F)F)cc3)ccc2O[C@@H]1CN(C)Cc1ccc2c(c1)OCO2,active
19,C[C@@H]1CCCCO[C@@H](CN(C)C(=O)Nc2ccc(F)cc2)[C@H](C)CN([C@H](C)CO)C(=O)c2cc(NC(=O)Nc3ccccc3)ccc2O1,inactive
20,COc1ccc(NC(=O)Nc2cccc3c2O[C@H](CN(C)Cc2ccc(Oc4ccccc4)cc2)[C@H](C)CN([C@@H](C)CO)C3=O)cc1,inactive
21,Cc1noc(C)c1S(=O)(=O)Nc1ccc2c(c1)CC(=O)N([C@H](C)CO)C[C@@H](C)[C@H](CN(C)C(=O)Nc1ccccc1)O2,inactive
22,COCC#Cc1cnc2c(c1)C(=O)N([C@H](C)CO)C[C@H](C)[C@H](CN(C)S(=O)(=O)c1ccccc1)O2,inactive
23,C[C@H](CO)N1C[C@H](C)[C@@H](CN(C)S(=O)(=O)c2ccc(Cl)cc2)Oc2ccc(NC(=O)Nc3ccc(C(F)(F)F)cc3)cc2CC1=O,active

row,Compound,cytotoxicity call
1,C=CCOC(=O)O[C@H]1[C@@H](OC)O[C@H](COC(=O)NCCCCCC(=O)NO)[C@H]2OC(=O)[C@@H](Cc3cccc(Br)c3)C/C=C/C[C@H](Cc3ccccc3)C(=O)O[C@H]12,inactive
2,COc1ccccc1NC(=O)N(C)C[C@H]1OCc2ccccc2-c2c(n(C)c3ccccc23)C(=O)N([C@H](C)CO)C[C@@H]1C,inactive
3,C[C@H](CO)N1C[C@H](C)[C@H](CN(C)Cc2ccc(Oc3ccccc3)cc2)Oc2ccc(NC(=O)Nc3ccc4c(c3)OCO4)cc2C1=O,inactive
4,COc1ccc(CN(C)C[C@H]2OCCCC[C@H](C)Oc3ccc(NS(=O)(=O)c4ccc(C)cc4)cc3C(=O)N([C@H](C)CO)C[C@H]2C)cc1,inactive
5,CS(=O)(=O)NCc1cnc2n1CCN(C[C@H]1CCOC1)CC2,inactive
6,Cc1noc(C)c1NC(=O)N(C)C[C@H]1Oc2ccc(NC(=O)Cn3cnnn3)cc2C(=O)N([C@@H](C)CO)C[C@@H]1C,inactive
7,COC(=O)CCCCCCC(=O)N/N=C/[C@H](O)[C@@H](O)[C@@H](O)[C@H](O)C(=O)O,inactive
8,C[C@@H]1CCCCO[C@H](CN(C)C(=O)C2CCCCC2)[C@@H](C)CN([C@@H](C)CO)C(=O)c2cc(NC(=O)Nc3ccccc3)ccc2O1,active
9,O=C(C[C@@H]1C[C@@H]2c3cc(NC(=O)c4ccc5c(c4)OCO5)ccc3O[C@@H]2[C@@H](CO)O1)NCc1ccc(Oc2ccccc2)cc1,inactive
10,C[C@@H]1CCCCO[C@H](CN(C)C(=O)C2CCCCC2)[C@@H](C)CN([C@H](C)CO)C(=O)c2cc(NC(=O)C3CCCCC3)ccc2O1,inactive
11,COCC#Cc1ccc([C@H]2[C@H](CO)N3C(=O)CN(C(=O)c4ccncc4)C[C@@H]23)cc1,inactive
12,C[C@@]1(c2ccc3c(c2)OCCO3)NC(=O)NC1=O,inactive
13,CO[C@H](CN(C)S(=O)(=O)c1cn(C)cn1)[C@@H](C)CN(C(=O)Nc1ccc(C(F)(F)F)cc1)[C@H](C)CO,inactive
14,COc1ccc(S(=O)(=O)N(C)C[C@@H]2OCCCC[C@@H](C)Oc3ccc(NC(=O)C4CCCCC4)cc3C(=O)N([C@H](C)CO)C[C@H]2C)cc1,active
15,Cc1ccc(S(=O)(=O)N(C)C[C@H]2OCCCC[C@@H](C)Oc3ccc(NC(=O)NC4CCCCC4)cc3C(=O)N([C@@H](C)CO)C[C@@H]2C)cc1,active
16,COc1ccc(COC[C@@]23Oc4ccccc4[C@@H](NC(=S)N2C)[C@H]3CO[Si](C)(C)C(C)(C)C)cc1,active
17,Cc1noc(C)c1NC(=O)N(C)C[C@H]1OCCCC[C@H](C)Oc2ccc(NS(=O)(=O)c3ccccc3)cc2C(=O)N([C@@H](C)CO)C[C@@H]1C,inactive
18,C[C@@H]1CN([C@H](C)CO)C(=O)c2cc(NC(=O)C3CC3)ccc2O[C@@H]1CN(C)Cc1ccc(Oc2ccccc2)cc1,inactive
19,C[C@H](CO)N1C[C@H](C)[C@H](CN(C)C(=O)Cc2ccccn2)Oc2cc(C#Cc3ccccc3)ccc2S1(=O)=O,inactive
20,C[C@@H]1CCCCO[C@@H](CN(C)S(C)(=O)=O)[C@H](C)CN([C@H](C)CO)C(=O)c2cc(N(C)C)ccc2O1,inactive
21,COc1ccc2[nH]c3c(-c4cccc5ccccc45)nccc3c2c1,inactive
